Screening data deposited in PubChem by several laboratories.
HSF1 activator: increases HSF-1 driven luciferase reporter signal; hit rate 1.7% among 300,000; activation, % at 9 µM; AID 504408; NIH3T3-HGL HSF-1 luciferase reporter, MG132, 8 h; 100% = twice DMSO control signal;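 active = mean replicate activation of at least 50% with a set share of replicates each reaching 50%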;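 note: 0% = median of the neutral control wells and 100% = twice that signal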
FXN GAA850 act: activators of GAA850 frataxin (FXN) promoter. HEK293 lucGAA850 FXN promoter luciferase reporter, 24 h; percent of 10 µM SAHA response. activation, % at 6 µM. hit rate 0.56% among 360,000. AID 540364;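 active = activation above the average of all compounds screened plus 3 SD, cutoff fixed separately per campaign, cut at about 7.5% in these data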;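 note: 0% = DMSO wells and 100% = 10 µM SAHA wells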
HSF1 inh: HSF1 inhibition | NIH3T3-HGL HSE-luciferase, MG132-induced, luminescence 8 h; hits give low values | activity change, negative = inhibition, % at 7.5 µM (by protocol) | hit rate 0.77% among 300,000 | AID 2098;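 active = more than half of replicate wells show activity change below -50%, luminescence cut by over half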;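 note: luciferase reports HSF-1 transcriptional activity via heat shock element; 0% = median of DMSO wells and -100% = zero luminescence signal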
AHR activator: activators of human aryl hydrocarbon receptor | P35869 | hit rate 2.5% among 320,000 | AHR-responsive luciferase reporter cells, luminescence | activation, % at 5 µM; in the data active = activation above about 47%;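 note: 0% = vehicle wells and 100% = reference agonist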
AHR act confirm: confirmation of human aryl hydrocarbon receptor activators; human cells, AHR-responsive luciferase reporter, luminescence; shares compounds with AHR activator; hit rate 87% among 2,300; activation, % at 9 µM; AID 2845; in the data active = activation above about 49%;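 note: HepG2 hepatoma cells carrying a DRE-driven firefly luciferase reporter; 0% = vehicle wells and 100% = reference agonist wells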
PXR counter: PXR activation, counter-screen for AHR activators; shares compounds with AHR activator; cell-based PXR reporter, luciferase luminescence; activation, % at 11.6 µM; hit rate 88% among 2,300; in the data active = activation above about 11%;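 note: human hepatoma DPX-2 cells expressing full-length human PXR; 0% = DMSO and 100% = reference agonist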
The depositor's hits bear a star. Only some compounds are listed: those with a hit (about 4.6% of all), similar ones and a draw of the others.

Cc1cc(NC(=O)C2Oc3ccccc3OC2C)no1 (stereo unspecified) was read as HSF1 activator 8, FXN GAA850 act 4, HSF1 inh 0 and AHR activator 16.
Screening c1ccc(-c2nc(NCCCn3ccnc3)c3ccccc3n2)cc1 returned HSF1 activator -8, FXN GAA850 act 0, HSF1 inh -10, AHR activator 82*, AHR act confirm 89* and PXR counter 76*.
`CC(C)n1cnc2cc(NCc3nc4ccccc4n3C)ccc21` gave HSF1 activator 6, FXN GAA850 act 5, HSF1 inh 10, AHR activator 91*, AHR act confirm 86* and PXR counter 128*.
`Fc1ccc(F)c(C2=NNC(=Nc3ccccc3F)SC2)c1` gave HSF1 activator 81*, FXN GAA850 act 5, HSF1 inh 31, AHR activator 79*, AHR act confirm 70* and PXR counter 56*.
For O=C(Cc1c[nH]c2ccccc12)Nc1nnc(C2CC2)s1 the results were HSF1 activator -6, FXN GAA850 act -4, HSF1 inh -3, AHR activator 91*, AHR act confirm 90* and PXR counter 20*.
COc1ccc(-c2coc3cc(OC)cc(OC)c3c2=O)cc1 was read as HSF1 activator 26, FXN GAA850 act 2, HSF1 inh 18, AHR activator 93*, AHR act confirm 132* and PXR counter 26*.
`O=c1oc2ccccc2cc1-c1csc(NN=C2CCCCC2)n1` gave HSF1 activator 23, FXN GAA850 act 1, HSF1 inh 7 and AHR activator 5.
`Cn1c(NCc2ccco2)nc2ccccc21` gave HSF1 activator 26, FXN GAA850 act 4, HSF1 inh 0 and AHR activator 7.
`Cc1ccc(NC(=O)c2ccc3ccccc3n2)nc1` gave HSF1 activator 47, FXN GAA850 act 6, HSF1 inh 24, AHR activator 86*, AHR act confirm 106* and PXR counter 18*.
`COc1ccc(OCc2nc(N)nc(Nc3ccccc3OC)n2)cc1` gave HSF1 activator 17, FXN GAA850 act 1, HSF1 inh 5 and AHR activator 17.
Clc1ccc(-c2nc(/C=N/N3CCOCC3)c3ccccn23)cc1 was read as HSF1 activator 53*, FXN GAA850 act 2, HSF1 inh 10, AHR activator 90*, AHR act confirm 78* and PXR counter 25*.
For c1csc(-c2nc3c4ccccc4c4ccccc4c3[nH]2)c1 the results were HSF1 activator 32, FXN GAA850 act 0, HSF1 inh 7, AHR activator 112*, AHR act confirm 96* and PXR counter 25*.
For Cc1ccccc1NC(=O)c1cc2ccccc2o1 the results were HSF1 activator 44, FXN GAA850 act 6, HSF1 inh 25, AHR activator 103*, AHR act confirm 122* and PXR counter 14*.
For COc1ccccc1N1CCN(CC(=O)Nc2c(C)n[nH]c2C)CC1 the results were HSF1 activator -13, FXN GAA850 act -2, HSF1 inh 0 and AHR activator 2.
Screening CCOc1cc(N2CCOCC2)c(OCC)cc1NC(=O)c1ccc(C)cc1 returned HSF1 activator 12, FXN GAA850 act -1, HSF1 inh -6 and AHR activator 1.
For Cc1nn(-c2ccc(Cl)c(Cl)c2)c(=O)c2ccccc12 the results were HSF1 activator 16, FXN GAA850 act 0, HSF1 inh 2 and AHR activator 16.
COc1cccc(N=c2oc3ccccc3cc2-c2nc3ccccc3[nH]2)c1 was read as HSF1 activator 71*, FXN GAA850 act -2, HSF1 inh 25, AHR activator 92*, AHR act confirm 132* and PXR counter 23*.
Screening Clc1cccc(-c2nc(-c3ccccn3)no2)c1 returned HSF1 activator 32, FXN GAA850 act -4, HSF1 inh 13, AHR activator 104*, AHR act confirm 41 and PXR counter -2.
Screening Cc1cccc(NC(=S)N/N=C/c2ccc3c(c2)OCO3)c1 returned HSF1 activator 39, FXN GAA850 act 0, HSF1 inh 31, AHR activator 94*, AHR act confirm 71* and PXR counter 87*.
Screening CCN(Cc1ccncc1)C(=O)c1ccco1 returned HSF1 activator -4, FXN GAA850 act 1, HSF1 inh -4 and AHR activator -1.
`Cc1nc(N2CCN(Cc3nc4ccccc4[nH]3)CC2)c2oc3ccccc3c2n1` gave HSF1 activator 36, FXN GAA850 act 1, HSF1 inh -3 and AHR activator 3.
c1ccc(-c2ccc3c(c2)c2c4n3CCN=C4CCC2)cc1 was read as HSF1 activator 1, FXN GAA850 act 3, HSF1 inh -1, AHR activator 93*, AHR act confirm 84* and PXR counter 11*.
For COc1ccc(/C=N/n2c(=O)[nH]c3c([nH]c4ccc(Br)cc43)c2=O)cc1CN1CCOCC1 the results were HSF1 activator -1, FXN GAA850 act -1, HSF1 inh -2 and AHR activator 56*.
Cc1cccc2cc3c(N)c(C(=O)Nc4ccc(N5CCOCC5)cc4)sc3nc12 was read as HSF1 activator 6, FXN GAA850 act 2, HSF1 inh -1 and AHR activator 34.
COc1ccc(-c2nc3ccccc3c(=O)n2O)cc1 was read as HSF1 activator 15, FXN GAA850 act 0, HSF1 inh 0 and AHR activator 7.
COc1ccc(-c2cnc3c(-c4ccc(F)cc4)cnn3c2N)cc1 was read as HSF1 activator 33, FXN GAA850 act 7, HSF1 inh 12 and AHR activator 6.
For COc1ccc(O)c(-c2cc(-c3cccs3)[nH]n2)c1 the results were HSF1 activator 25, FXN GAA850 act 5, HSF1 inh 2, AHR activator 87*, AHR act confirm 138* and PXR counter 26*.
C=CCSc1nnc2nc3[nH]c4c(C)cccc4c3nn12 was read as HSF1 activator -13, FXN GAA850 act 3, HSF1 inh -8, AHR activator 105*, AHR act confirm 143* and PXR counter 38*.
`O=C(Nc1ccccc1)c1sc(Cl)nc1-c1ccccc1` gave HSF1 activator 13, FXN GAA850 act 0, HSF1 inh 10 and AHR activator 4.
CC(C)(C)c1ccc(Cn2nnc3c(=O)[nH]c(C4CCCN(C(=O)Cc5cccs5)C4)nc32)cc1 (stereo unspecified) was read as HSF1 activator 14, FXN GAA850 act 3, HSF1 inh 17 and AHR activator 0.
`CCOc1cccc2sc(N(CCN(C)C)C(=O)CCS(=O)(=O)c3ccccc3)nc12` gave HSF1 activator 4, FXN GAA850 act 2, HSF1 inh 2 and AHR activator 2.
